A selection: hits, their analogues and other compounds. The true share with any hit is near 21%.
Pf growth 48h: Primary qHTS for delayed death inhibitors of the malarial parasite plastid, 48 hour incubation | P. falciparum luciferase growth in erythrocytes, 48 h | Potency, µM (doses to about 28.7 µM), for inactives: at the highest dose activity change, negative = inhibition, usual class: inhibitors | 310,000 tested, 5.9% active; further: potency means the concentration at half of the fitted maximal effect; on the % scale 0 is the no-effect control and ±100 the full control effect
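Luminescence readout; reporter = integrated firefly luciferase in P. falciparum. RBC culture at 2% hematocrit, 0.1% parasitemia final, 37 C/5% CO2; decreased signal taken as growth inhibition.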
Shiga toxin inh: A qHTS for Small Molecule Inhibitors of Shiga Toxin; Vero cells, Shiga toxin protein synthesis inhibition reporter; inhibition, % at 38.7 µM; 290,000 tested, 9.2% active; in the data active means inhibition mostly above about 28%, no sharp cut-off; inactive means mostly below about 43%; further: 0% is about no effect
NS1 inh: qHTS Assay for Inhibitors of Influenza NS1 Protein Function; Potency, µM (series often up to 46.1 µM), without a hit: at the highest dose activity, positive = more growth; 270,000 tested, 0.4% active; AID 2326, 2010; calls by dose curve; further: potency means the concentration at half of the fitted maximal effect; actives are rising curves; nearly all actives have a fitted effect of over 50% in size
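S. cerevisiae expressing influenza A NS1, grown in glucose, washed, then diluted 1:100 into pH 6.0 -URA galactose medium with 23 nl compound. Growth recovery read as OD600; NS1-free strain serves as control.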
Pf growth 96h: Primary qHTS for delayed death inhibitors of the malarial parasite plastid, 96 hour incubation | Potency, µM (highest dose often 28.7 µM), for inactives: at the top dose activity change, negative = inhibition, most hits filed as inhibitors | AID 504834, 2011 | P. falciparum luciferase reporter growth, 96 h | 320,000 tested, 6.9% active; further: potency means the concentration at half of the fitted maximal effect; on the % scale 0 is the no-effect control and ±100 the full control effect
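Cell-based qHTS: luciferase-tagged P. falciparum in erythrocytes (2% hematocrit, 0.05% parasitemia final) incubated with compounds for 96 hours, 37 C, 5% CO2; luciferase detection reagent then added and luminescence measured.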
Sm TGR inh: qHTS Assay for the Inhibitors of Schistosoma Mansoni Peroxiredoxins | Potency, µM (titrated, usually from 114 µM), for inactives: at the highest dose activity change, negative = inhibition, actives largely listed as inhibitors | 360,000 tested, 3% active | purified TGR, DTNB reduction, TNB absorbance 405 nm; further: potency means the concentration at half of the fitted maximal effect; on the % scale 0 is the no-effect control and ±100 the full control effect; nearly all actives have a fitted effect of over 60% in size
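Kinetic colorimetric format: TGR-catalysed, NADPH-driven DTNB reduction monitored via TNB absorbance. Enzyme dispensed at 20 nM; compound exposure 15 min at room temperature before reaction start.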
Cycloheximide cs: Cycloheximide Counterscreen for Small Molecule Inhibitors of Shiga Toxin; max response, %; cell reporter, cycloheximide protein synthesis inhibition counterscreen; AID 2314, 2010; 300,000 tested, 12% active; in the data active means max response mostly above about 13%, no sharp cut-off; inactive means mostly below about 14%; further: read at 38.3 µM for the half of the compounds with a filed dose; 0% is about no effect
* = called active by the depositor; i = inactive; ? = inconclusive; / = no result shown; [ ] = dose if it differs, or a comment. Unless noted, the call rests on the fitted dose curve; in most records, active means well fitted curve in the direction sought with a large enough effect; inconclusive means small, poorly fitted or top-dose-only effect, or another doubt; inactive means no such curve, though single readings can be large; an effect the other way counts as inactive or inconclusive.

SMILES	Pf growth 48h	Shiga toxin inh	NS1 inh	Pf growth 96h	Sm TGR inh	Cycloheximide cs
Cc1[nH]nc(Nc2ccc(Br)cc2)c1[N+](=O)[O-]	159.6%	112.4*	-33.8%	204.9%	-13.8%	56.4*
CCOC(=O)c1ccc(OCc2nc(-c3cccs3)no2)cc1	13.8%	32.6	-2.4%	/	-3.8%	16.4*
CCCC(=O)Nc1nc2ccc(OCC)cc2s1	-0.2%	72.7*	-5.6%	10.0%	-0.7%	46.4*
CC(=O)Nc1ccc(NC(=O)C2CCN(C(=O)C3CC(=O)N(c4ccc(C)cc4)C3)CC2)cc1 (centres undefined)	-13.4%	-8.7	3.8%	25.0%	9.0%	-6.2
CCC(C)NC(=O)c1ccc(-n2c(=S)[nH]c3ccccc3c2=O)cc1 (centres undefined)	16.7%	9.7	/	?	-1.9%	5.2
CCOc1ccc(S(=O)(=O)NCCC(=O)N2CCN(Cc3ccccc3)CC2)cc1	?	/	/	-21.5%	-4.3%	/
CC(C)N(CC#CCC(O)(c1ccccc1)c1ccccc1)CCO	-30.0%	11.7	5.8%	?	55.2%	-3.6
Cc1cc(OCC(O)CNC(C)(C)C)ccc1Cl (centres undefined)	?	2.5	/	?	7.4%	0.4
CCN1CCN(c2cc(C)c3cc(NC(=S)NCCN(C)C)ccc3n2)CC1	?	-5.0	-2.5%	70.0%	-10.5%	2.2
COc1ccc(Cc2noc(-c3ccc([N+](=O)[O-])cc3)n2)cc1OC	2.8%	-14.2	-9.8%	1.2%	0.3%	-2.9
COc1ccc2c(c1)c1c(c(=O)n(Cc3ccccc3)c(=O)n1Cc1ccccc1)n2C	/	/	/	/	1.3%	/
O=C(c1nn(Cc2ccccc2)c(=O)c2ccccc12)N1CCc2ccccc2C1	-1.0%	-17.3	0.0%	32.1%	15.3%	-4.0
COC(=O)c1cc(C(=O)Nc2cc(C)on2)cc([N+](=O)[O-])c1	18.2%	/	7.0%	-1.6%	-6.6%	-2.2
CN1CCN(C(=O)COc2ccc(N(C)S(=O)(=O)c3ccc(F)cc3)cc2)CC1	20.0%	-3.4	/	-13.1%	-5.9%	-1.3
CCOc1ccccc1NC(=O)C1CCCN(S(=O)(=O)c2ccc(OC)c(C)c2)C1 (centres undefined)	10.4µM*	-19.5	?	/	3.6%	-2.9
CCOC(=O)c1ccc(-c2c(-c3ccccc3OC)sc3cc4c(cc23)OCO4)cc1F	1.85µM*	/	/	?	-16.0%	/
CCOc1ccc(S(=O)(=O)NCCC(=O)N2CC=C(c3ccccc3)CC2)cc1	9.28µM*	/	/	?	-0.5%	/
C=CCc1c(C)nc2ccc(C(=O)OCC)cc2c1Cl	-20.6%	41.0*	0.3%	i	10.9%	9.5
O=C(CN1C(=O)/C(=C\c2ccc(F)cc2)Oc2ccccc21)N1CCN(c2ccccn2)CC1	10.2%	-11.8	11.6%	7.38µM*	5.2%	-2.7
CSCC(=O)Nc1ccc(F)c(Cl)c1	-0.8%	22.9	-3.3%	-10.2%	?	-1.2
CCOc1ccccc1CNCCCSc1nnnn1C	/	/	/	/	-6.3%	/
COc1ccc(OC)c(NC(=O)c2ccc(Cl)cc2)c1	-7.0%	22.7	-9.9%	-13.7%	/	9.9
CN1CCN(c2ccc(Cl)cc2NC(=O)c2cccc(S(=O)(=O)N(C)C)c2)CC1	?	7.7	4.4%	/	3.7%	5.9
CCOc1ccc(NC(=O)c2cccs2)c([N+](=O)[O-])c1	194.3%	120.4*	?	261.8%	17.8%	87.4*
CN(C)S(=O)(=O)c1ccc(N2CCN(S(=O)(=O)c3ccc(F)cc3)CC2)c(Cl)c1	7.38µM*	1.2	-36.5%	8.28µM*	7.7%	1.8
SMILES	Pf growth 48h	Shiga toxin inh	NS1 inh	Pf growth 96h	Sm TGR inh	Cycloheximide cs
Cc1cccc(NCc2ccccc2O)c1C	?	-1.4	-5.7%	0.0%	6.3%	11.7
CCOc1ccc(NC(=O)c2cc3cc4ccc(OC)cc4nc3o2)cc1	/	-3.3	3.9%	5.22µM*	-18.9%	-4.9
CC1CCN(S(=O)(=O)c2cccc(-c3cn4cc(Cl)ccc4n3)c2)CC1	-2.4%	53.5*	-25.9%	/	6.2%	11.6
COc1cccc(C(=O)N/N=C(/c2ccccc2)c2ccccn2)c1	9.28µM*	-10.1	-14.0%	?	1.5%	-2.3
O=C(CCc1nnc(CCCc2ccccc2)o1)NC(C1CC1)C1CC1	23.8%	55.2*	-7.0%	24.2%	0.0%[57.1 µM]	33.4*
NS(=O)(=O)c1ccc(N/C=C/C(=O)c2ccc(Br)cc2)cc1	114.7%	77.1*	9.4%	-11.0%	-13.8%	61.4*
O=C(Nc1nc2ccccc2[nH]1)C1CC1	83.2%	44.6	/	100.5%	5.4%	22.6*
Cn1c(=O)[nH]c(=O)c2c1nc(CN1CCN(c3ccc(F)cc3)CC1)n2CCc1ccccc1	?	-1.2	-0.8%	10.4µM*	4.6%	-1.0
N#C/C(=C(/O)c1ccco1)c1nc2ccccc2s1	73.7%	66.2*	-53.1%	69.8%	5.0%	38.5*
CCc1nc(OCCN(CC)CC)c2oc3ccccc3c2n1	40.1%	27.2	-6.5%	30.3%	5.6%	26.6*
Nc1nnc(-c2ccc(F)cc2)s1	20.2%	11.3	-4.0%	9.3%	8.1%	10.8
Cc1ccc(SC2CCN(C(=O)C3CCC(=O)N(C4CC4)C3)CC2)cc1 (centres undefined)	-3.0%	49.5*	-7.4%	?	-34.5%	27.3
COCCCNC(=S)Nc1ccc(S(=O)(=O)Nc2cc(OC)nc(OC)n2)cc1	-16.6%	-9.2	18.1%	-17.4%	1.7%	1.9
Cc1ccc(-c2nnn(CC(=O)N3CCC(C)CC3)n2)o1	/	22.4	2.8%	37.1%	-23.5%	12.6
COc1ccc(NC(=O)c2ccc(Br)o2)cc1	198.3%	95.7*	13.3%	130.4%	0.6%	35.7*
COC(CN(C)C(=O)c1ccc2c(c1)NC(=O)c1ccccc1S2)OC	1.47µM*	-4.4	2.9%	10.1%	-26.7%	-2.7
Cc1[nH]c2ccccc2c1/C=N\NC(=O)c1ccco1	7.7%	57.2*	-0.4%	-14.4%	-6.2%	30.4*
Cc1cc(C)cc(-n2ncc3c2CCCC3NC(=O)CN2CCCC2=O)c1 (centres undefined)	1.2%	15.8	-5.1%	?	2.2%	11.1
Oc1ccc(C=NCCc2ccccc2)cc1	24.8%[0.00184 µM]	2.8	-7.8%	?	4.6%	-7.2
O=C(NN1C(=O)/C(=C/C=C/c2ccccc2)SC1=S)c1ccncc1	22.8%	20.9	/	0.3%	-22.8%	25.8
FC(F)(F)c1ccc(/C=N/N2CCN(Cc3cccc4ccccc34)CC2)cc1	?	22.9	7.9%	3.8%	8.4%	1.1
CCN(CC)CCn1c(=S)[nH]c2cc(Cl)ccc2c1=O	-26.8%	-7.6	-4.5%	16.0%	9.3%	-1.2
CNC(=O)c1ccc(OCc2ccccc2)c(OC)c1	-4.3%	19.5	-4.8%	/	5.6%	19.7*
CCOc1ccccc1OCCn1nnc2ccccc21	0.3%	22.2	0.5%	10.4µM*	-3.4%	8.4
Cc1cc(C)c2c(=O)cc(CSc3n[nH]c(C)n3)[nH]c2c1	/	/	/	/	7.0%	/
CNC(=S)N/N=C/c1c(C)nn(-c2ccccc2)c1Cl	4.0%	61.2*	7.8%	/	-2.4%	34.8*
